The results in this text go back to PubChem BioAssay (NCATS).

Assay [1] in a line: Cell Viability - HepG2 (AID 433; calls by dose curve;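 also: potency is read from the fitted curve at half-maximal effect; cells exposed to compound for 40 hours; potency for ATP loss meaning cytotoxicity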). The note with it: qHTS. The procedure, abridged: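 Read-out is luciferase-based quantitation of cellular ATP as a measure of viable HepG2 cells after 40 h treatment at 37 °C. Signal decrease is scaled between DMSO-only and 100 uM tamoxifen controls, with AC50 fitted by the Hill equation.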
(In general: In qHTS, concentration-response curves come from the screen itself.)

Assay [2] in a line: Cell Viability - Mesenchymal (AID 546).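 Also: cells exposed to compound for 40 hours before reading.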 The note with it: mesenchymal cells viability, qHTS; activity change, negative = cytotoxicity: at 91.7 µM (top of the series). An outline of the steps:
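In this qHTS cytotoxicity format, glomerulus-derived human mesenchymal kidney cells received compound for 40 hr, then luciferase-based ATP quantitation. Concentration-response data were fitted with the Hill equation.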

Assay [3] is described as follows: Cellular Toxicity (caspase-3) Jurkat (AID 655).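 Also: cells exposed to compound for 16 h at 37 °C before reading.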 As to conditions: Jurkat caspase-3 activation, luminescence; caspase-3 activation: at 92.2 µM (top of the series), DMSO = 0%, tamoxifen = 100%. An outline of the steps:
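5000 Jurkat cells/well; compound 16 hr, 37 °C; Caspase-Glo 3/7 added, 20 min RT; luminescence read. Norm: DMSO = 0%, tamoxifen 100 uM = 100%. AC50, Hill model.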

Assay [4] in a line: Cell Viability - LYMP1-002 - Assay at 16 hr (AID 948).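 Also: 0% = DMSO alone and full effect = 92 µM tetraoctylammonium bromide.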 The note with it: LYMP1-002 lymphoblastoid cell viability; series mostly up to 92.2 µM. An outline of the steps:
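Seed 2500 LYMP1-002 cells per well in complete medium and hold 5 hr at 37 C. Add compound across a concentration series and incubate 16 hr at 37 C. Add CellTiter-Glo, wait 30 min at room temperature, read luminescence.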

A short description of assay [5]: Cell Viability - LYMP2-003 (AID 965).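 Also: cells exposed to compounds for 24 h before reading; 0% = DMSO only and full effect = 92 µM tetraoctylammonium bromide; nearly all actives have a fitted effect of over 50% in size.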 As to conditions: LYMP2-003 lymphoblastoid cell viability; series mostly up to 92.2 µM. The procedure, abridged: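 Seed 2500 lymphoblastoid cells/well; incubate 5 hr, 37 C; add compounds; incubate 24 hr, 37 C; add CellTiter-Glo, 30 min RT; read luminescence. AC50 from Hill fit.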
Assay [6] is described as follows: Cell Viability - LYMP2-011 (AID 969).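 Also: 0% = DMSO only and full inhibition = 92 µM tetraoctylammonium bromide; nearly all actives have a fitted effect of over 60% in size.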 As to conditions: LYMP2-011 lymphoblastoid cells viability; series mostly up to 92.2 µM. The procedure, abridged:
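Cytotoxicity qHTS with ATP content as read-out: lymphoblastoid cells (2500/well) exposed to compound for 24 h at 37 C, then luciferase luminescence measured. Concentration-response data fitted with the standard Hill equation to give AC50.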

Assay [7] in a line: Cell Viability - LYMP2-013 (AID 970).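 Also: 0% = DMSO only and full inhibition = tetraoctylammonium bromide control; nearly all actives have a fitted effect of over 55% in size.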 As to conditions: LYMP2-013 lymphoblastoid cells viability; series mostly up to 92.2 µM. An outline of the steps:
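qHTS cytotoxicity: ATP-dependent luminescence (CellTiter-Glo, 30 min room temperature) read after 24 h compound exposure at 37 C of 2500 LYMP2-013 lymphoblastoid cells per well. Concentration-response fitted with Hill equation to give AC50.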

The nature of assay [8]: Cell Viability - LYMP2-021 (AID 974). Also: % is scaled to controls: 0 for no effect and ±100 for the full control effect; nearly all actives have a fitted effect of over 55% in size. As to conditions: LYMP2-021 lymphoblastoid cells viability; series mostly up to 92.2 µM. The procedure, abridged: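 AC50 values come from Hill-equation fits to CellTiter-Glo luminescence (ATP content), read after 24 hour compound exposure at 37 C of 2500 LYMP2-021 lymphoblastoid cells/well; tetraoctylammonium bromide as positive control.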

Assay [9] in a line: Cell Viability - LYMP2-002 (AID 977).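 Also: plate controls were DMSO only for no effect and 92 µM tetraoctylammonium bromide for full effect.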 The note with it: LYMP2-002 lymphoblastoid cell viability, qHTS; series mostly up to 92.2 µM. An outline of the steps:
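In this qHTS viability screen, 2500 human lymphoblastoid cells per well receive compound for 24 hr at 37 C, and luciferase-based ATP luminescence gives the viability signal. Tetraoctylammonium bromide serves as positive control.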

Assay [10] is described as follows: Cell Viability - LYMP2-008 (AID 980). Also: % is scaled to controls: 0 for no effect and ±100 for the full control effect; nearly all actives have a fitted effect of over 60% in size. The note with it: LYMP2-008 lymphoblastoid cell viability, qHTS; series mostly up to 92.2 µM. The procedure, abridged:
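Cytotoxicity determined from ATP-dependent luciferase luminescence (CellTiter-Glo) following 24 h compound exposure of human lymphoblastoid LYMP2-008 cells at 37 C. Concentration-response data fitted to the Hill equation to give AC50.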

Assay [11] can be described thus: Cell Viability - LYMP2-012 (AID 982).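 Also: cellular ATP by luciferase luminescence where a drop means cytotoxicity; cells exposed to compound for one day before reading; 0% = DMSO only and full loss = 92 µM tetraoctylammonium bromide; nearly all actives have a fitted effect of over 55% in size.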 The note with it: LYMP2-012 lymphoblastoid cell viability qHTS; series mostly up to 92.2 µM.
Assay [12] can be described thus: Cell Viability - LYMP2-014 (AID 983).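 Also: plate controls were DMSO only for no effect and 92 µM tetraoctylammonium bromide for full effect; nearly all actives have a fitted effect of over 50% in size.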 The note with it: LYMP2-014 lymphoblastoid cells, viability qHTS; series mostly up to 92.2 µM. An outline of the steps: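 Intracellular ATP loss, read by luciferase luminescence, measures acute cytotoxicity after 24 h compound exposure of lymphoblastoid LYMP2-014 cells (2500/well, 37 C). Concentration-response data fitted to the Hill equation for AC50.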

A short description of assay [13]: Cell Viability - LYMP2-016 (AID 984). Also: % is scaled to controls: 0 for no effect and ±100 for the full control effect; nearly all actives have a fitted effect of over 55% in size. As to conditions: LYMP2-016 lymphoblastoid cell viability, qHTS; series mostly up to 92.2 µM. An outline of the steps:
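Cells were seeded at 2500 per well and rested 5 hr before a 24 hr compound exposure at 37 C. Viability was then gauged as cellular ATP by luciferase luminescence, with AC50 values fitted to the Hill equation.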

Assay [14] is described as follows: Cell Viability - LYMP2-020 (AID 986). As to conditions: series mostly up to 92.2 µM. An outline of the steps: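 Cytotoxicity in qHTS format: luminescent ATP readout from CellTiter-Glo after 24 h compound exposure at 37 C in complete medium. LYMP2-020 lymphoblastoid cells were seeded at 2500/well; concentration-response data fitted to the Hill equation for AC50.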

Assay [15] can be described thus: Cell Viability - LYMP2-024 (AID 988).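 Also: plate controls were DMSO only for no effect and 92 µM tetraoctylammonium bromide for full effect; nearly all actives have a fitted effect of over 60% in size.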 As to conditions: LYMP2-024 lymphoblastoid cell viability; series mostly up to 92.2 µM. An outline of the steps: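 Cytotoxicity was taken as a decrease in ATP (CellTiter-Glo luminescence) after 24 hr compound exposure at 37 C of LYMP2-024 lymphoblastoid cells, 2500 cells/well. Concentration-response data were fitted to the Hill equation to give AC50.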

Assay [16] is described as follows: Cell Viability - LYMP2-026 (AID 989). Also: % is scaled to controls: 0 for no effect and ±100 for the full control effect; nearly all actives have a fitted effect of over 50% in size. The note with it: LYMP2-026 lymphoblastoid cell viability, qHTS; series mostly up to 92.2 µM. An outline of the steps:
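Cytotoxicity read as ATP-dependent luminescence (CellTiter-Glo, 30 min room temperature) after 24 h compound treatment at 37 C. LYMP2-026 lymphoblastoid line seeded at 2500 cells/well; AC50 derived by standard Hill equation.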

A short description of assay [17]: Cell Viability - LYMP1-002 - Assay at 40 hr (AID 994).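 Also: 0% = DMSO only and full inhibition = 92 µM tetraoctylammonium bromide; nearly all actives have a fitted effect of over 60% in size.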 The note with it: LYMP1-002 lymphoblastoid cell viability; series mostly up to 92.2 µM. An outline of the steps: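 Cytotoxicity was read as loss of cellular ATP (CellTiter-Glo luminescence) after 40 hr compound exposure at 37 C of 2500 LYMP1-002 lymphoblastoid cells per well. Concentration-response data were fitted with the standard Hill equation to give AC50.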

Assay [18] is described as follows: qHTS assay for small molecule antagonists of retinoid X receptor alpha signaling (AID 588546; active = well fitted inhibition curve with a large enough effect in the signal ratio, with a control signal flat, not every such curve was filed as active; the % refers to the signal ratio;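 also: cells stimulated with 9-cis-retinoic acid as agonist; % is scaled to controls: 0 for no effect and ±100 for the full control effect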). The note with it: HEK293T RXRa-UAS-bla, beta-lactamase ratio, antagonist mode; measured here: W530 green channel, cytotoxicity proxy. An outline of the steps:
(§1)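 Beta-lactamase reporter inhibition, read as CCF4 fluorescence ratio (ex 405, em 460/530 nm) after 2 h at RT. HEK293T UAS-bla cells, 2500/well, were stimulated with 9-cis-RA at 500 or 100 nM final alongside test compound for 18 h at 37 C.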

The target in assay [19] is Retinoic acid receptor RXR-alpha (Homo sapiens) (UniProt P19793). Described as above. The note with it: HEK293T RXRa-UAS-bla, beta-lactamase ratio, antagonist mode. The procedure, abridged: as §1
Chain of Retinoic acid receptor RXR-alpha (Homo sapiens) (P19793 whole entry, looked up): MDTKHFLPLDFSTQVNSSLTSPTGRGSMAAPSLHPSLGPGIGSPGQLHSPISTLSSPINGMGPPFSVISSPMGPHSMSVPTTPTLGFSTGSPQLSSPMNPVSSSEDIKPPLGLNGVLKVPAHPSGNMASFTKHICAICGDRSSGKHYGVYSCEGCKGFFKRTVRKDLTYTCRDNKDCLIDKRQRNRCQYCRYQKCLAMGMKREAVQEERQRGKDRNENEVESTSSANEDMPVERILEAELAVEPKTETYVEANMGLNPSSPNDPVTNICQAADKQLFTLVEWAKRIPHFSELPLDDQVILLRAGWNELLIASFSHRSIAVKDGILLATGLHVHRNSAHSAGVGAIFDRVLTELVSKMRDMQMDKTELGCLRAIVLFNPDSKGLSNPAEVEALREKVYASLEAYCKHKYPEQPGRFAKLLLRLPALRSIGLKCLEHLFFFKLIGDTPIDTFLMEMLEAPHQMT
The nature of assay [20]: qHTS assay for environmental chemicals that activate the Aryl hydrocarbon Receptor (AhR) signaling pathway (AID 651777). Also: % of control where 0% means no effect; nearly all actives have a fitted effect of over 15% in size. As to conditions: 1A2-DRE human hepatoma cells, luciferase, 24 h; activation: stronger effect = higher value. The procedure, abridged:
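Measured luciferase activity, read 30 min after One-Glo addition at room temperature, from human hepatoma cells bearing a dioxin response element–CYP1A2 promoter reporter and exposed to compound for 24 hr at 37 C.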

Results filed as inconclusive are left out. Calls of active or inactive are those of the source. Unless noted, calls follow the shape of the dose curve; as a rule, active = well fitted curve in the direction sought with a large enough effect; inconclusive = small, poorly fitted or top-dose-only effect, or another doubt; inactive = no such curve, though single readings can be large; an effect the other way counts as inactive or inconclusive.

With `CCC(Cl)CC(Cl)C(Cl)C(Cl)C(Cl)C(C)Cl` (stereo not given), the Potency in assay [1] is > 92 µM (inactive). The Potency result in assay [2], in assay [3], in assay [4], in [5], in assay [6] and in assay [7] was “inactive” throughout. Moreover, the Potency entry in [8], in [9], in assay [10], in assay [11], in assay [12] and in assay [13] was “inactive” throughout. Moreover, the Potency entry in assay [14], in [15], in assay [16] and in assay [17] was “inactive” in each case. Further, the figures for the max response in assay [18] and in assay [19] were 7.22% and -1.06% (inactive), respectively. Moreover, the activation in assay [20] was -0.274% (inactive).
On to `Cc1c(N)cccc1Cl`, for which, in [1], the Potency is > 92 µM (inactive). In addition, the Potency result in [2], in assay [3], in assay [4], in assay [5], in assay [6] and in assay [7] was “inactive” in each case. Also, the Potency result in assay [8], in assay [9], in assay [10], in assay [11], in [12] and in [13] was “inactive” each time. Moreover, the Potency entry in assay [14], in [15], in assay [16] and in assay [17] was “inactive” each time. Further, the max response was 0.883% in assay [18] and 1.61% (inactive) in assay [19]. For the same compound, the activation in assay [20] was -0.26% (inactive).
As for `Cc1ccc(N)cc1[N+](=O)[O-]`, in assay [1], the Potency was > 92 µM (inactive). For the same compound, the Potency entry in assay [2], in [3], in assay [4], in [5], in assay [6] and in [7] was “inactive” throughout. Also, the Potency entry in assay [8], in assay [9], in assay [10], in assay [11], in assay [12] and in assay [13] was “inactive” in each case. Further, the Potency result in [14], in assay [15], in [16] and in assay [17] was “inactive” in each case. Further, the max response is -2.06% in [18] and -2.5% (inactive) in assay [19]. In addition, the activation in [20] was 0.886% (inactive).
On to `c1c[nH]cn1`, for which the Potency in assay [1] was > 92 µM (inactive). For the same compound, the Potency result in assay [2], in [3], in assay [4], in assay [5], in [6] and in assay [7] was “inactive” each time. Further, the Potency result in assay [8], in assay [9], in [10], in assay [11], in [12] and in assay [13] was “inactive” each time. Also, the Potency result in assay [14], in assay [15], in assay [16] and in assay [17] was “inactive” throughout. In addition, the max response is -8.47% in assay [18] and -1.89% (inactive) in assay [19]. In addition, the activation in assay [20] was -1.48% (inactive).
Regarding `C/C(Cl)=C/CCl`, in assay [1], the Potency was > 92 µM (inactive). The Potency entry in assay [2], in assay [3], in assay [4], in [5], in assay [6] and in [7] was “inactive” in each case. Besides, the Potency result in assay [8], in assay [9], in assay [10], in [11], in [12] and in assay [13] was “inactive” in each case. The Potency entry in [14], in assay [15], in assay [16] and in assay [17] was “inactive” each time. Further, the max response was -2.04% in assay [18] and 6.91% (inactive) in [19]. In addition, the activation in [20] was 0.708% (inactive).
On to `OCC(CBr)(CBr)CBr`, for which the Potency in assay [1] is > 92 µM (inactive). The Potency entry in [2], in assay [3], in [4], in [5], in assay [6] and in assay [7] was “inactive” each time. In addition, the Potency result in [8], in assay [9], in [10], in assay [11], in [12] and in assay [13] was “inactive” in each case. The Potency entry in [14], in assay [15], in assay [16] and in [17] was “inactive” in each case. For the same compound, the max response in assay [18] was -12.3%; in [19], 0.481% (inactive). In addition, the activation in assay [20] is 7.86% (inactive).
